Assay results from article PMC5540273 (PLoS ONE, 2017).

Columns and labels:
Conditions in all cases: concentration: 1 μM, replicates: in singlicate; n = 1
MST1R = tested on: MST1R
MST1 = tested on: T1, MST1
T1 construct: gene STK4

MST2 = tested on: T2, MST2
T2 construct: gene STK3

MST3 = tested on: T3, MST3
T3 construct: gene STK24

MST4 = tested on: MST4
MTOR = tested on: MTOR
MUSK = tested on: MUSK
MYLK2 = tested on: MYLK2
MYLK4 = tested on: MYLK4
MYLK = tested on: MYLK
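Note: KINOMEscan kinase panel screen.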

Row | Compound | %Inh (MST1R) | %Inh (MST1) | %Inh (MST2) | %Inh (MST3) | %Inh (MST4) | %Inh (MTOR) | %Inh (MUSK) | %Inh (MYLK2) | %Inh (MYLK4) | %Inh (MYLK)
1 | Nc1ncnc2occ(-c3ccc4c(c3)CCN4C(=O)Cc3cc(F)ccc3F)c12 [GSK2645446] | 11% | 21% | 0% | 13% | 0% | 3% | 3% | 27% | 7% | 9%
2 | CSc1ccc(-c2nc3n(c2-c2ccncc2)CCC3)cc1 [SKF-105561] | 0% | 0% | 9% | 0% | 20% | 0% | 0% | 3% | 0% | 0%
3 | Nc1cccc(-c2ccc3c(N)n[nH]c3c2)n1 [GSK2192730] | 33% | 0% | 21% | 9% | 0% | 15% | 4% | 90% | 72% | 34%
4 | FC(F)(F)c1ccccc1-c1cc(-c2c[nH]nc2-c2ccccn2)ccn1 [GW679396] | 13% | 4% | 0% | 5% | 0% | 0% | 0% | 26% | 0% | 8%
5 | COc1ccc(Nc2nccc(NCCNC(=O)Nc3cc(C)ccc3C)n2)cc1 [GSK1379899] | 15% | 8% | 0% | 0% | 0% | 0% | 0% | 14% | 0% | 0%
6 | CC(=O)c1cccc(NC(=O)NC2CCN(c3ccnc(Nc4ccc(F)cc4)n3)C2)c1 (stereo not shown) [GSK1379710] | 31% | 0% | 22% | 3% | 0% | 21% | 8% | 0% | 21% | 11%
7 | CC[C@@H]1CO[C@H](C(=O)Nc2ccccc2)CN1c1cc(-c2ccc3c(N)n[nH]c3c2)nc(NC)n1 [GSK2376236] | 26% | 0% | 10% | 0% | 0% | 9% | 2% | 8% | 10% | 22%
8 | Cc1c(Cn2c(C)c(C)n3c(=O)cc(N4CCOCC4)nc23)cccc1C(F)(F)F [GSK2328680] | 12% | 2% | 0% | 6% | 0% | 32% | 45% | 7% | 0% | 14%
9 | CS(=O)(=O)CCNCc1nc(-c2ccc3ncnc(Nc4ccc(OCc5ccccc5)c(Cl)c4)c3c2)cs1.Cl [GW582764] | 14% | 0% | 0% | 0% | 0% | 8% | 0% | 3% | 0% | 0%
10 | Cc1c(Cn2c3ccccc3n3c(=O)cc(N4CCOCC4)nc23)cccc1C(F)(F)F [GSK2306394] | 0% | 15% | 12% | 2% | 0% | 3% | 6% | 17% | 0% | 2%
11 | CS(=O)(=O)Cc1ccc(Nc2nccc(-c3c(-c4cccc(NC(=O)C5CCCCC5)c4)nn4ncccc34)n2)cc1 [GSK350559] | 11% | 11% | 44% | 3% | 23% | 18% | 0% | 0% | 0% | 31%
12 | CNc1cc(-c2ccc3c(N)n[nH]c3c2)nc(N)n1 [GSK2224810] | 27% | 0% | 0% | 24% | 0% | 0% | 0% | 64% | 56% | 10%
13 | COc1ccc2cc(-c3nc(-c4ccccc4C(C)C)[nH]c3-c3ccncc3)ccc2c1 [SB-660566] | 42% | 7% | 58% | 0% | 0% | 31% | 18% | 15% | 4% | 0%
14 | CC(=O)c1c(C)c2cnc(Nc3ccn(C)n3)nc2n(C2CCCC2)c1=O | 4% | 2% | 0% | 10% | 0% | 14% | 0% | 0% | 0% | 0%
15 | Cc1ccc(NC(=O)Nc2ccccc2)cc1-c1ccc(C(=O)Nc2ccncc2)cc1 [GSK1398471] | 29% | 0% | 0% | 0% | 0% | 0% | 4% | 0% | 3% | 20%
16 | Fc1ccc(-c2nc3n(c2-c2ccncc2)CCS3)cc1 [GI98581] | 39% | 29% | 25% | 0% | 0% | 12% | 15% | 14% | 0% | 12%
17 | O=C1NC(=O)C(c2ccc(Cl)cc2)=C1Nc1cccc(Cl)c1 [SB-317651] | 9% | 6% | 43% | 13% | 0% | 8% | 7% | 30% | 0% | 0%

Row | Compound | %Inh (MST1R) | %Inh (MST1) | %Inh (MST2) | %Inh (MST3) | %Inh (MST4) | %Inh (MTOR) | %Inh (MUSK) | %Inh (MYLK2) | %Inh (MYLK4) | %Inh (MYLK)
18 | Cc1ccc(NC(=O)Nc2ccc(Cl)cc2)cc1-c1ccc(C(=O)Nc2ccncc2)cc1 [GSK1398472] | 20% | 8% | 0% | 0% | 0% | 18% | 11% | 0% | 0% | 2%
19 | COc1ccc(Nc2nccc(-c3ccc(NC(=O)c4cc5cc(F)ccc5[nH]4)cc3)n2)cc1 [GSK1229496] | 7% | 0% | 0% | 0% | 0% | 20% | 0% | 0% | 28% | 6%
20 | Cc1ccccc1Cn1ccn2c(=O)cc(N3CCOCC3)nc12 [GSK2269905] | 17% | 0% | 0% | 0% | 0% | 9% | 2% | 8% | 0% | 0%
21 | COc1cc2ncnc(Nc3cccc(Br)c3)c2cc1OC.Cl [GI230329] | 30% | 0% | 0% | 1% | 0% | 0% | 0% | 7% | 5% | 0%
22 | c1ccc(-c2ccnc3[nH]ccc23)cc1 [SB-693578] | 9% | 3% | 4% | 0% | 0% | 29% | 0% | 0% | 0% | 12%
23 | O=C(Nc1n[nH]c2cc(-c3ccsc3)ccc12)C1CC1 [SB-732932] | 22% | 0% | 34% | 16% | 27% | 0% | 11% | 97.1% | 22% | 24%
24 | Cc1ccc(NC(=O)Nc2ccccc2F)cc1-c1ccc(C(=O)Nc2ccncc2)cc1 [GSK1398477] | 33% | 22% | 7% | 0% | 0% | 11% | 31% | 19% | 7% | 23%
25 | O=c1cc(N2CCOCC2)nc2n(Cc3ccccc3F)ccn12 [GSK2297428] | 26% | 8% | 0% | 0% | 0% | 13% | 0% | 0% | 0% | 12%
26 | COC(=O)c1cccc(NC(=O)NC2CCN(c3ccnc(Nc4ccc(F)cc4)n3)C2)c1 (stereo not shown) [GSK1379725] | 39% | 0% | 0% | 0% | 0% | 7% | 0% | 0% | 0% | 0%
27 | COc1ccc(Nc2nccc(N3CCC(NC(=O)C(C)c4ccc(Cl)cc4)CC3)n2)cc1 (stereo not shown) [GSK1379812] | 54% | 44% | 0% | 0% | 0% | 3% | 0% | 6% | 6% | 4%
28 | CC(C)c1ccc(O)cc1Nc1ccnc2ccc(C(F)(F)F)cc12 [GW482059] | 0% | 0% | 0% | 0% | 0% | 6% | 3% | 3% | 0% | 3%
29 | Cc1nccc(-c2c(-c3ccc(F)cc3)ncn2CCCN2CCOCC2)n1.Cl [SB-282975] | 0% | 7% | 5% | 0% | 5% | 21% | 0% | 6% | 0% | 30%
30 | COc1ccc(Nc2nccc(N3CCC(NC(=O)c4cc5ccccc5s4)C3)n2)cc1 (stereo not shown) [GSK1379738] | 27% | 0% | 0% | 0% | 0% | 15% | 0% | 0% | 3% | 11%
31 | COc1ccc(CSc2nnc(-c3ccc4nccn4c3)o2)cc1C(F)(F)F | 0% | 0% | 0% | 15% | 7% | 0% | 9% | 8% | 21% | 0%
32 | COc1ccc(-c2coc3ccc(-c4nnc(C)o4)cc23)cc1 | 0% | 0% | 0% | 0% | 0% | 5% | 4% | 18% | 14% | 0%
33 | Cl.Cl.Cl.N#Cc1ccc(CCNc2nccc(-c3cccc(CN4CCNCC4)c3)n2)cc1 [GSK2137462] | 37% | 0% | 0% | 18% | 0% | 0% | 14% | 12% | 38% | 35%
34 | Fc1ccc(-c2nn3cccc(F)c3c2-c2ccncc2)cc1 [GW475620] | 18% | 30% | 0% | 0% | 0% | 20% | 11% | 0% | 0% | 14%
